Here are results for 40 compounds from PubChem BioAssay (NCATS).

Inconclusive results are not listed. Unmarked numbers belong to inactive results. Activity calls are given as the source filed them. Calls follow the shape of the dose curve; as a rule, active = well fitted cell-killing curve with a large enough effect; inconclusive = small, poorly fitted or top-dose-only effect, or effect the other way; inactive = no such curve, though single readings can be large or run the other way.
Potency is read from the fitted curve at half-maximal effect.

A short description of the assay: Quantitative High-Throughput drug screen in 47 multiple myeloma cell lines against the NCATS MIPE library collection: KMS27_JCRB cell viability assay (AID 1918970). Also: nearly all actives have a fitted effect of over 30% in size. The conditions noted are these: KMS27 myeloma cells, CellTiter-Glo ATP viability, 48 h; series mostly up to 45.8 µM; viability (% of DMSO): at the top concentration. An excerpt: PI: Beverly A. Mock Ph.D.
Laboratory of Cancer Biology and Genetics,
Center for Cancer Research, National Cancer Institute,
National Institute of Health, Bethesda, Maryland
Drug resistance and disease progression are common in multiple myeloma (MM) patients, underscoring the need for new therapeutic combinations. […] We hypothesized that effective combinations would reduce MYC expression and enhance p16 activity. […] These preclinical data identify potentially useful drug combinations for evaluation in drug-resistant MM and reveal potential mechanisms of combined drug sensitivity.
Described herein is the primary MIPE qHTS used to cherrypick compounds. Validated compounds were then further tested for potential synergistic activiy.
[1] Peat TJ, Gaikwad SM, Dubois W, Gyabaah-Kessie N, Zhang S, Gorjifard S, Phyo Z, Andres M, Hughitt VK, Simpson RM, Miller MA, Girvin AT, Taylor A, Williams D, D'Antonio N, Zhang Y, Rajagopalan A, Flietner E, Wilson K, Zhang X, Shinn P, Klumpp-Thomas C, McKnight C, Itkin Z, Chen L, Kazandijian D, Zhang J, Michalowski AM, Simmons JK, Keats J, Thomas CJ, Mock BA. Drug combinations identified by high-throughput screening promote cell cycle transition and upregulate Smad pathways in myeloma. […] Epub 2023 Jun 24. PMID: 37356470; PMCID: PMC10408729.
SEQUENCE No. (e.g., 1, 2, 3, etc.); […] (e.g., Cells, Incubation, Reagent, etc.); VALUE and DESCRIPTION.
1; Cells; 5 uL; white, solid bottom 1536-well Greiner assay plate.
2; Compounds; 23 nL; Kalypsis pin tool (Wako USA) equipped with a 1536-well pin head to transfer to the assay plates.
3; Incubation; 48 hours; 37C incubation.
4; Reagent;5uL; CellTiter Glo (Promega).
5; Detector; 425V; Luminescence; Viewlux PerkinElmer.
NOTES (numbers refer to Sequence numbers above)
1. The cell-based screening methods employed in this study were like those previously published. Briefly, the corresponding myeloma cell lines were screened in 1,536-well plates with 500 cells, 5-uL per well for inhibition of cell viability (assessed by measuring ATP levels with CellTiterGlo).
2. NCATS MIPE 4.0 library of approved and investigational drugs were added using the Kalypsis pin tool. Wells treated with DMSO only for 100% viability and media only wells for 0% viability were used as controls.
3. The assay plates were covered and incubated for 48 hours in a 37C, 5% CO2 incubator with controlled humidity.
4. After 48 hours, CellTilter-GloTM luminescent substrate mix (Promega) reagent was added to the assay plate and plates we incubated for 5 min at room temperature.
5. Signal was measured as median relative luminescence units on a ViewLux (PerkinElmer) multiplate reader.
[1] Heske CM, Davis MI, Baumgart JT, Wilson K, Gormally MV, Chen L, Zhang X, Ceribelli M, Duveau DY, Guha R, Ferrer M, Arnaldez FI, Ji J, Tran HL, Zhang Y, Mendoza A, Helman LJ, Thomas CJ. Matrix Screen Identifies Synergistic Combination of PARP Inhibitors and Nicotinamide Phosphoribosyltransferase (NAMPT) Inhibitors in Ewing Sarcoma. Clin Cancer Res. 2017 Dec 1;23(23):7301-7311. doi: 10.1158/1078-0432.CCR-17-1121. Epub 2017 Sep 12. PMID: 28899971; PMCID: PMC6636827.
As for `C=CC(=O)Nc1cc2c(Nc3ccc(F)c(Cl)c3)ncnc2cc1C#CC(C)(C)N1CCN(C)CC1`, the Potency is 833 nM (active).

Take `CNC(=O)CN1CCC(Oc2cc3c(Nc4cccc(Cl)c4F)ncnc3cc2OC)CC1`: the Potency is 1 nM (active).

Consider `Cc1cc(Nc2cc(N3CCN(C)CC3)nc(Sc3ccc(NC(=O)C4CC4)cc3)n2)n[nH]1`, for which the Potency was 11.8 nM (active).

In the case of `OCc1ccc(-c2ccc(-c3ccc(CO)s3)o2)s1`, the Potency was 11.8 nM (active).

On to `CN1c2cc(O)c(N=NC(N)=O)cc2CC1S(=O)(=O)O` (stereo not given), for which the “viability (% of DMSO)” value was 106%.

As for `O=C(C=Cc1c(C(=O)O)[nH]c2cc(Cl)cc(Cl)c12)Nc1ccccc1`, the “viability (% of DMSO)” value was 126%.

On to `Cc1cc(Nc2nc(N[C@@H](C)c3ccc(F)cc3)c(C#N)cc2F)n[nH]1`, for which the Potency was 935 nM (active).

Turning to `CC[C@@]1(O)C(=O)OCc2c1cc1n(c2=O)Cc2cc3cc(O)ccc3nc2-1`, the Potency was 18.7 nM (active).

For the compound `C1=CCOCc2cc(ccc2OCCN2CCCC2)Nc2nccc(n2)-c2cccc(c2)OCC1`, the Potency was 1480 nM (active).

Regarding `O=C(Nc1cn[nH]c1-c1nc2ccc(CN3CCOCC3)cc2[nH]1)NC1CC1`, the Potency is 3320 nM (active).

In the case of `CC(C)c1nn(-c2c(Cl)cccc2Cl)c2nc(Cc3ccc(OCCO)cc3)[nH]c(=O)c12`, the “viability (% of DMSO)” value was 149%.

On to `Cc1ccc(C(N)=O)cc1Nc1nccc(-c2cn(C(C)C)c3cnccc23)n1`, for which the Potency was 3320 nM (active).

Take `c1nc2nc(Nc3ccc(N4CCOCC4)cc3)nc(NC3CCCCC3)c2[nH]1`: the Potency is 5900 nM (active).

With `Nc1ncnc2c1c(-c1cccc(OCc3ccccc3)c1)cn2C1CC(CN2CCCC2)C1` (stereo not given), the Potency was 18700 nM (active).

In the case of `COc1cc2c(Oc3ccc(-c4cnc(Nc5ccc(F)cc5)n(C)c4=O)cc3F)ccnc2cc1OCCCN1CCOCC1`, the Potency was 1180 nM (active).

Consider `OCCCNc1cc(-c2ccnc(Nc3cccc(Cl)c3)n2)ccn1`, for which the Potency is 41.8 nM (active).

As to `CCCCCN(CCC12CC3CC(CC(C3)C1)C2)C(=O)NCCCc1ccncc1`, the Potency is 4180 nM (active).

As for `COC(=O)C1=C(C)NC(C)=C(C(=O)OCCN2CCN(C(c3ccccc3)c3ccccc3)CC2)C1c1cccc([N+](=O)[O-])c1` (stereo not given), the “viability (% of DMSO)” value was 112%.

Consider `CCN1CCN(CC(=O)Nc2ccc(-c3cccc4c(=O)cc(N5CCOCC5)oc34)c3sc4ccccc4c23)CC1`, for which the Potency is 418 nM (active).

Turning to `COc1cc(OC2CCN(C)CC2)ccc1Nc1ncc2c(n1)n(C1CCCC1)c(=O)n2C`, the Potency is 20900 nM (active).

Turning to `CN(C1CCc2c(c3ccccc3n2CC(=O)O)C1)S(=O)(=O)c1ccc(F)cc1` (stereo not given), the Potency is 1180 nM (active).

For `COCCOc1ccc2c(c1)ncn2-c1ccc2cccc(N3CCC(N)CC3)c2n1`, the Potency is 1660 nM (active).

For `N#Cc1c(O)c2c(-c3ccc(-c4ccccc4O)cc3)csc2[nH]c1=O`, the “viability (% of DMSO)” value is 135%.

Turning to `Cc1ccc(C(=O)Nc2cccc(C(F)(F)F)c2)cc1-c1ccc2nc(NCCN3CCOCC3)ncc2c1`, the Potency was 2960 nM (active).

As for `Cc1cc(CN2CCN(c3c(Br)cnc4nc(-c5ccc(N6CCN(C)CC6)cc5)[nH]c34)CC2)no1`, the “viability (% of DMSO)” value is 140%.

As for `COc1cc2nccc(Oc3ccc(NC(=O)C4(C(=O)Nc5ccc(F)cc5)CC4)cc3)c2cc1OC`, the Potency is 4690 nM (active).

Regarding `Cc1coc2c1C(=O)C(=O)c1c-2ccc2c1CCCC2(C)C`, the Potency is 166 nM (active).

Regarding `CC(NCc1ccc2c(c1)nc(NC(=O)c1ccc(-c3cn[nH]c3)s1)n2CC(C)(C)O)C(C)(C)C` (stereo not given), the Potency is 83.3 nM (active).

For `C=CC(=O)Nc1cccc(Oc2nc(Nc3ccc(N4CCN(C)CC4)cc3)ncc2Cl)c1`, the Potency is 4690 nM (active).

For `Cc1ccc(NC(=O)C2(c3ccc4c(c3)OC(F)(F)O4)CC2)nc1-c1cccc(C(=O)O)c1`, the Potency was 46.9 nM (active).

With `CC(C)c1ccccc1Cc1cc(C(=O)Nc2ccc(S(=O)(=O)c3ccccc3C(C)(C)C)cc2)c(O)c(O)c1O`, the “viability (% of DMSO)” value was 120%.

Regarding `Cc1c(C)n(Cc2ccc(-c3ccccc3C(=O)O)cc2)c2ccc(C(=O)N[C@@H](C)c3ccc([N+](=O)[O-])cc3)cc12`, the Potency is 83.3 nM (active).

On to `CN(c1ncccc1CNc1nc(Nc2ccc3c(c2)CC(=O)N3)ncc1C(F)(F)F)S(C)(=O)=O`, for which the Potency is 2640 nM (active).

As to `CCC[C@H](NC(=O)C(C#N)=Cc1cccc(Br)n1)c1ccccc1`, the Potency was 7430 nM (active).

Consider `CC(C)c1ccc(Cn2ccc3c4c(N)nc(NC5CC5)nc4ccc32)cc1`, for which the Potency was 372 nM (active).

In the case of `Cc1nc2ccc(CN(C)c3ccc(C(=O)N[C@@H](CCC(=O)O)C(=O)O)s3)cc2c(=O)[nH]1`, the Potency is 264 nM (active).

For `CC(=O)Nc1nc(C)c(-c2ccc(Cl)c(S(=O)(=O)NCCO)c2)s1`, the Potency is 1320 nM (active).

On to `CC(C)(O)CCc1ccc(OCc2cc(-c3cccc(OC(F)F)c3)c3ncccc3c2)cc1`, for which the “viability (% of DMSO)” value is 120%.

Consider `CC=C1NC(=O)[C@H]2CSSCCC=C[C@H](CC(=O)N[C@H](C(C)C)C(=O)N2)OC(=O)[C@H](C(C)C)NC1=O`, for which the Potency was 1 nM (active).

Consider `C[C@@H]1CN(CC(=O)Nc2ccc3c(c2)Cc2cccc(-c4cc(=O)cc(N5CCOCC5)o4)c2S3)C[C@H](C)O1`, for which the Potency was 18700 nM (active).
